Bioassay records from PubChem.
Hits are enriched below; roughly 27% of the tested compounds scored in any of these assays.
Cav32 inh – blocks human Cav3.2 T-type calcium channel; O95180; B-score at 10 µM; Cav3.2-expressing cells, Fluo-4 calcium fluorescence FDSS; stronger effect = lower value; actives 4% (n = 100,000);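 active = single-dose well whose peak fluorescence ratio is a statistical outlier from its plate by either plate-standardised score or position-corrected B-score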
CYP2C9 act – increases human cytochrome P450 2C9 activity. recombinant CYP2C9, luciferin-H conversion, luminescence; stronger effect = higher value; factor 1 = untreated enzyme, 0 = blocked. activation factor at 5 µM. actives 1.4% (n = 96,000);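 active = activation factor of 2 or more for CYP2C9 at a 5 µM dose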
Target sequence (P11712 whole entry, looked up): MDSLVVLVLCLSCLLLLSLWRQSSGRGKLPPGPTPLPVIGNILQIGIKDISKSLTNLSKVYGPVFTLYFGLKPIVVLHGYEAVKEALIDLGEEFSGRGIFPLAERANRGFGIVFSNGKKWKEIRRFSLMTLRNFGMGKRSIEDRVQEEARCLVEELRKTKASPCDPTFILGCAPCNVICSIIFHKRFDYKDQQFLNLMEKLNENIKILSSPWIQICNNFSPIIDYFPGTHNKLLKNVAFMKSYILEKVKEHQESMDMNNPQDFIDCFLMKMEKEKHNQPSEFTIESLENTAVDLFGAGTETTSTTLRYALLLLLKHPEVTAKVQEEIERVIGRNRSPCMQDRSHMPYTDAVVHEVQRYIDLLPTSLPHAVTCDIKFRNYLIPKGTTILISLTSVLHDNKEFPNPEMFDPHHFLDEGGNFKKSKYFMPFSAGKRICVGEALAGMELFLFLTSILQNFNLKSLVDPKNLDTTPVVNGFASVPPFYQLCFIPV
CYP2C19 inhib – human CYP2C19 inhibition; P33261; CYP2C19 Supersomes, luciferin-H EGE luminescence, 30 min; inhibition, % at 5 µM; actives 21% (n = 96,000); AID 778;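 active = CYP2C19 inhibition above a set limit at 5 µM in the primary screen, cut at about 50% in these data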
CYP2C19 activ – activators of human cytochrome P450 2C19; recombinant CYP2C19, luciferin-H EGE luminescence; stronger effect = higher value; 0 = fully inhibited enzyme, 1 = untreated enzyme; activation factor at 5 µM; 96,000 tested, under 10 active;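 active = activation factor of at least 2 at 5 µM in the primary screen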
CYP2C9 inhib – inhibitors of human CYP2C9. CYP2C9 Supersomes, luciferin-H conversion, luminescence. inhibition, % at 5 µM. actives 20% (n = 96,000). AID 777;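 active = blocking of liver enzyme CYP2C9 beyond about 50% at 5 µM, limit read from the data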
Hits are given with their value; 0 = inactive; - = no result shown.

SMILES | Cav32 inh | CYP2C9 act | CYP2C19 inhib | CYP2C19 activ | CYP2C9 inhib
COc1ccc(S(=O)(=O)N(CC(=O)N2CCN(C)CC2)c2ccc(C)cc2)cc1OC | 0 | 0 | 0 | 0 | 0
CCC(C)NC(=O)C1c2ccccc2C(=O)N1Cc1cc(OC)ccc1OC (configuration not stated) | 0 | 0 | 0 | 0 | 0
CCn1cc(C(=O)N2CCN(c3ccccn3)CC2)c2cc(OC)c(OC)cc2c1=O | - | 0 | 0 | 0 | 60.5
Cc1ccc2nc(SCC(=O)NC(=O)NCc3ccco3)[nH]c2c1 | 0 | 0 | 80 | 0 | 71
CC(C)NS(=O)(=O)c1ccc(OCC(=O)NCc2cccnc2)cc1 | 0 | 0 | 0 | 0 | 0
COc1ccnc(N2CCN(c3ccccc3)CC2)c1C#N | 0 | 0 | 100 | 0 | 80
O=C(c1ccccc1)n1c(=S)nc2ccccn21 | 0 | 0 | 79 | 0 | 0
CCC(C(=O)NC(C)(C)C)N(C(=O)Cn1nnc(-c2cccs2)n1)c1cnc2ccccc2c1 (configuration not stated) | 0 | 0 | 0 | 0 | 65
C=CCNS(=O)(=O)c1ccc(OCC(=O)OCC)cc1 | 0 | 0 | 0 | 0 | 0
COC(=O)c1nc(NC(=O)C(C)C)n[nH]1 | 0 | 0 | 0 | 0 | 0
CCOC(=O)C1=C(Cc2ccc(OC)cc2)C(=O)c2ccccc2C1=O | - | 0 | 56 | 0 | 55
Cc1ncc([N+](=O)[O-])n1CCOC(=O)Nc1ccc(Cl)c(Cl)c1 | 0 | 0 | 0 | 0 | 0
CCOC(=O)CC(C#N)c1c[nH]c2ccccc12 (configuration not stated) | 0 | 0 | 70 | 0 | 0
COc1cc([N+](=O)[O-])ccc1NC(=O)CCCOc1cccc(C)c1C | 0 | 0 | 0 | 0 | 0
Cn1c(COc2ccc(Cl)cc2)nnc1SCc1ncc(-c2ccccc2)o1 | -9.9 | 0 | 0 | 0 | 0
N#CCc1ccc(C(=O)c2ccccc2F)s1 | 0 | 0 | 0 | 0 | 0
CC(C)C(=O)NC(=O)[C@@H]1CCCN1C(=O)/C=C/c1ccccc1 | 0 | - | - | - | -
CC(C)CC(=O)Nc1nc2ccc(S(=O)(=O)N3CCOCC3)cc2s1 | 0 | 0 | 0 | 0 | 0
Cc1cc(C)cc(NC(=O)CCc2nc3ccccc3[nH]2)c1 | 0 | 0 | 0 | 0 | 0
Cc1ccc(C(=O)NCCn2cc(SCC(=O)Nc3nnc(C)s3)c3ccccc32)cc1 | 0 | 0 | 60 | 0 | 80
COc1ccc(NC(=O)N2CCCC2)cc1OC | 0 | 0 | 0 | 0 | 0
N[C@H]1CONC1=O | 0 | - | - | - | -
O=S(=O)(c1ccccc1)N1CCN(c2ncccn2)CC1 | 0 | 0 | 0 | 0 | 62
CC1(C)CC[C@]2(C(=O)O)CC[C@]3(C)C(=CC[C@@H]4[C@@]5(C)CC[C@H](O)C(C)(C)[C@@H]5CC[C@]43C)[C@@H]2C1 | 0 | - | - | - | -
CC(=O)Nc1ccc(-c2nnc(SCC(=O)NCc3ccco3)n2C)cc1 | 0 | 0 | 0 | 0 | 0
SMILES | Cav32 inh | CYP2C9 act | CYP2C19 inhib | CYP2C19 activ | CYP2C9 inhib
O=c1c(C(c2nnnn2C2CCCCC2)N2CCCCC2)coc2ccc(Cl)cc12 (configuration not stated) | 0 | 0 | 51.7 | 0 | 0
COc1ccc(Cn2c(C)c(C)c(C#N)c2NC(=O)Nc2ccc(Cl)cc2)cc1 | 0 | 0 | 0 | 0 | 0
O=C(CSc1nc2ccccc2s1)N1CCCCC1 | 0 | 0 | 84 | 0 | 0
CSCCC(NS(=O)(=O)c1ccc(Cl)cc1)C(=O)OCC(=O)NC12CC3CC(CC(C3)C1)C2 (configuration not stated) | 0 | 0 | 0 | 0 | 60.6
O=c1/c(=C/c2ccccn2)sc2nc3ccccc3n12 | - | 0 | 71 | 0 | 54
O=C(c1ccc(NS(=O)(=O)c2ccccc2)cc1)N1CCN(Cc2ccc3c(c2)OCO3)CC1 | 0 | 0 | 0 | 0 | 94.0
OCC1(CO)COC2(CCCC2)N1 | 0 | 0 | 0 | 0 | 0
CC(C)=CCc1c(O)c(CC=C(C)C)c2c(c1O)-c1cc(O)c(O)cc1CC2 | 0 | - | - | - | -
CC(C)NC(=O)c1cc(-c2cccs2)on1 | 0 | 0 | 0 | 0 | 0
CCCNC(=O)c1cc(S(=O)(=O)N2CCc3ccccc32)ccc1F | 0 | - | - | - | -
CCN(CC(=O)Nc1cccc(OC)c1)C(=O)C1CCN(C(=O)Nc2ccccc2)CC1 | 0 | 0 | 0 | 0 | 0
CC1Cc2ccccc2N1C(=O)CSc1nnc(Cc2ccccc2)n1CCc1ccccc1 (configuration not stated) | - | 0 | 92 | 0 | 93
CC(C)(C)OC(=O)NCCCC[C@H](NC(=O)c1nc[nH]c1C(=O)NC(c1ccccc1)c1ccccc1)C(=O)OC(C)(C)C | 0 | - | - | - | -
CN(C)c1ccc(-c2nn3c(C4CCCCC4)nnc3s2)cc1 | 0 | 0 | 52 | 0 | 55
Cc1cc(N2CCN(c3nnnn3-c3ccccc3)CC2)n2ncnc2n1 | 0 | 0 | 66 | 0 | 0
CCSc1nnc(NC(=O)C(CC)Oc2ccccc2)s1 (configuration not stated) | 0 | 0 | 0 | 0 | 80
CCCCN(CC)c1nc(N)c(C#N)c(CC#N)c1C#N | 0 | 0 | 63.9 | 0 | 85.1
COc1ccccc1C(=O)NCCC(=O)N1CC(=O)Nc2ccccc21 | 0 | 2 | 0 | 0 | 0
O=C(CN(c1ccccc1)S(=O)(=O)c1ccccc1)N1CCN(Cc2ccc3c(c2)OCO3)CC1 | 0 | 0 | 69.4 | 0 | 89.1
CCC(Oc1ccccc1)C(=O)Nc1ccccn1 (configuration not stated) | 0 | 0 | 75 | 0 | 0
CCC(=O)N1CCCc2cc(S(=O)(=O)N3CCN(c4ccccc4F)CC3)ccc21 | - | 0 | 95.5 | 0 | 99.9
CCN1CCN(C(=O)CCN2C(=O)COc3ccc(C)cc32)CC1 | 0 | 0 | 0 | 0 | 0
COc1ccc(CNS(=O)(=O)c2ccc(OC)cc2)cc1 | 0 | 0 | 76 | 0 | 0
CCCc1cc(=O)n2[nH]c(NCc3c(F)cccc3Cl)nc2n1 | 0 | 0 | 0 | 0 | 0
Cn1c(C(=O)OC(C(=O)NC2CCCC2)c2cccnc2)cc2sccc21 (configuration not stated) | 0 | - | - | - | -
SMILES | Cav32 inh | CYP2C9 act | CYP2C19 inhib | CYP2C19 activ | CYP2C9 inhib
Cc1ccc(NC(=O)CC2S/C(=N/c3nccs3)N(C)C2=O)c(C)c1 (configuration not stated) | 0 | 0 | 96 | 0 | 98
O=C(Nc1ccon1)c1csc2c1CCCC2 | 0 | 0 | 0 | 0 | 0
C=CCSc1nnc(-c2cc(Br)ccc2N)c(=O)[nH]1 | - | 0 | 0 | 0 | 72
CNC(=O)C(=O)NCCc1ccc(Cl)cc1 | 0 | 0 | 0 | 0 | 0
CCCCCCN=C(C)C1=C(O)C(C(=O)OC)C(C)(C)CC1=O (configuration not stated) | 0 | 0 | 0 | 0 | 0
CCCc1nc2oc3c(NCc4ccccn4)ncnc3c2c2c1COC(C)(C)C2 | 0 | 0 | 0 | 0 | 52
CCc1nc(SCC(=O)NCCc2ccccc2)n[nH]1 | 0 | 0 | 56 | 0 | 0
COc1ccc(Cn2cnc3c(NS(C)(=O)=O)c(C)c(C)cc32)cc1 | 0 | 0 | 65 | 0 | 0
CCOc1ccc(NC(=O)C2CC(=O)N(c3cc(C)cc(C)c3)C2)cc1 (configuration not stated) | 0 | 0 | 0 | 0 | 0
C=CCSc1nc(Oc2ccccc2)c2sccc2n1 | 0 | 0 | 54 | 0 | 0
CC(=O)N(CCC(c1ccccc1)c1ccco1)Cc1cccs1 (configuration not stated) | -7.4 | 0 | 0 | 0 | 0
CN(C1CCCCC1)S(=O)(=O)c1ccc(-n2cnnn2)cc1 | 0 | 0 | 100 | 0 | 0
Cc1ccc(C2C(C#N)=C(N)Oc3c2sc2ccccc32)o1 (configuration not stated) | 0 | 0 | 63 | 0 | 81
